Bioassay records as filed in PubChem BioAssay.
Sampled rows, rich in hits. Any-hit rate of the full collection: about 1.3%.
TrxR1 inh = blocks rat thioredoxin reductase 1; O89049; Potency, µM (titrated, usually from 114 µM), for inactives: top-dose activity change, negative = inhibition, actives largely listed as inhibitors; AID 588453; 1% of 390,000 active; recombinant rTrxR1, NADPH fluorescence consumption, selenite substrate; note: potency is the fitted concentration of half-maximal effect; % is set by controls: 0 for no effect and ±100 for the full control effect; nearly all actives have a fitted effect of over 65% in size
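Rat TrxR1 (90 nM in the dispensed reagent) was pre-reduced with 400 uM NADPH for 5 min at room temperature, then incubated with compound for 15 min. After 400 uM selenite was added, NADPH fluorescence (Ex 340/Em 450 nm) was followed for 8 min.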
TrxR1 substrate = is turned over as a substrate by rat TrxR1; O89049; 0.01% of 390,000 active; purified TrxR1 substrate turnover, NADPH consumption readout; Potency, µM (titrated, usually from 114 µM), for the others: at the highest dose activity change, negative = substrate turnover; note: potency is the fitted concentration of half-maximal effect; % is set by controls: 0 for no effect and ±100 for the full control effect; nearly all actives have a fitted effect of over 50% in size
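Rat TrxR1, dispensed at 90 nM, was prereduced with 400 uM NADPH (final) for 5 min at ~22 deg C, then incubated with compound 15 min before 400 uM selenite. A first-read NADPH fluorescence drop versus no-compound background flagged substrates.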
Giardia kill = kills Giardia lamblia. Giardia lamblia trophozoite viability. activity change, % at 7.66 µM, hits read low. 0.15% of 340,000 active; in the data active = activity change below about -80%; inconclusive = between about -30% and that limit;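 note: parasites exposed to compound for two days anaerobically before the ATP read; % is set by controls: 0 for no effect and ±100 for the full control effect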
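Each well holds 100 Giardia trophozoites and compound. After two days (48 hrs) at 37 deg C in anaerobic conditions, ATP is quantified by luminescence.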
GALK inh = galactokinase (human) inhibition; P51570; Purified GALK, Kinase-Glo residual ATP luminescence; Potency, µM (doses to about 57.5 µM), for the others: at the top dose activity change, negative = inhibition, hits mostly inhibitors; 0.007% of 270,000 active; note: potency is the fitted concentration of half-maximal effect; % is set by controls: 0 for no effect and ±100 for the full control effect
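The enzyme phosphorylates galactose (100 uM) using ATP (35 uM); inhibition is detected as higher residual ATP, quantified by bioluminescence after 1 h reaction at room temperature, pH 8.0.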
Pin1 inhibitor = inhibitors of human Pin1; Pin1 FP peptide displacement, HiFluor488, 10 min; AID 504891; Q13526; Potency, µM (series often up to 115 µM), for inactives: at the highest dose activity, negative = inhibition, actives largely listed as inhibitors; 0.009% of 390,000 active; active = well fitted inhibition curve with a large enough effect in the polarisation, with a control signal flat, not every such curve was filed as active; inconclusive = small, poorly fitted or top-dose-only effect, or effect the other way, or a change in a side signal; inactive = no such curve, though single readings can be large or run the other way; the % refers to the polarisation; note: potency is the fitted concentration of half-maximal effect; % is set by controls: 0 for no effect and ±100 for the full control effect
Target sequence (Q13526 whole entry, looked up): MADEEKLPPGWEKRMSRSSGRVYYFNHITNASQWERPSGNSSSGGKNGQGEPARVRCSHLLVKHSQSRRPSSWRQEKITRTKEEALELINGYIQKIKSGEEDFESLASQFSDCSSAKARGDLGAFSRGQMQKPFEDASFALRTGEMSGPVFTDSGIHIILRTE
KAT2A inh = blocks human GCN5L2 histone acetyltransferase. Q92830. GCN5L2 HAT assay, ThioGlo1 CoA-SH fluorescence. Potency, µM (titrated, usually from 58.9 µM), for the others: at the top dose activity change, negative = inhibition, most hits filed as inhibitors. 0.21% of 390,000 active; note: potency is the fitted concentration of half-maximal effect; % is set by controls: 0 for no effect and ±100 for the full control effect
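qHTS, 1536-well. 20nM enzyme, pH 7.5 HEPES/EDTA/Tween-20 buffer; 15 min compound preinc., RT. Start: 75uM H3(1-25), 70uM AcCoA, 50uM ThioGlo1. Read Ex340/Em540 at t=0 (autofluorescence flag) and t=20 min.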
TRb SRC2 Alpha = TRb-SRC2 (human) interaction inhibition | shares compounds with TrxR1 inh | AlphaScreen TRb LBD-SRC2 peptide binding, luminescence | Potency, µM | 50% of 30 active; calls by dose curve
HepG2 viability = reduces HepG2 viability in TRb-SRC2 counter-screen; shares compounds with TrxR1 inh; HepG2 viability, ATP luminescence (CellTiter-Glo), 72 h; Potency, µM; 50% of 40 active; calls by dose curve
AR-SRC2 inh = selectivity of TRb-SRC2 inhibitors: human androgen receptor-SRC2 inhibition; AID 2448; calls only; AR-LBD Tx-SRC2-3 fluorescence polarization, 3 h; 25 tested, under 10 active; shares compounds with TrxR1 inh; call rule not given here
PPARg DRIP2 FP = PPARg-DRIP2 (human) interaction inhibition, selectivity. shares compounds with TrxR1 inh. PPARg LBD / Texas Red DRIP-2 peptide, fluorescence polarization, 3 h. Potency, µM. 25 tested, under 10 active. AID 2449; calls by dose curve
VDR SRC2 FP = selectivity of TRb-SRC2 inhibitors: human vitamin D receptor-SRC2 inhibition | shares compounds with TrxR1 inh | VDR LBD/SRC2-3 peptide, fluorescence polarization, 3 h | Potency, µM | 25 tested, under 10 active | AID 2455; calls by dose curve
Target sequence (P11473 whole entry, looked up, the tested form may be a part): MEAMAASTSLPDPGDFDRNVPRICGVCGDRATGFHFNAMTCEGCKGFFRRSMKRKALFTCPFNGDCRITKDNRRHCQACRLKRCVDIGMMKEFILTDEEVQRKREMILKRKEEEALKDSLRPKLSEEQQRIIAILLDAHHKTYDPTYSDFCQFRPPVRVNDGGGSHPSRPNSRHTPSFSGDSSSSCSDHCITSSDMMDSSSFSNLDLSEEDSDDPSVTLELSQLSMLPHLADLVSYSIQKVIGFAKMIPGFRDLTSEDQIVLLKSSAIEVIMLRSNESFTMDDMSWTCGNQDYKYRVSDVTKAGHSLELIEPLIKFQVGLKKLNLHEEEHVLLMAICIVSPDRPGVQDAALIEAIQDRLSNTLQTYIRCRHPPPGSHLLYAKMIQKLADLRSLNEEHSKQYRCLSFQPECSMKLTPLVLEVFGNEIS
TRb-SRC2 FP Fluo = TRb-SRC2 (human) inhibition, fluorescein FP confirmation | shares compounds with TrxR1 inh | TRb LBD / fluorescein-SRC2 peptide, fluorescence polarization | Potency, µM | 20 tested, under 10 active; call rule not given here
* marks the source's active call; other numbers are inactive results; [ ] = dose if it differs, or a comment. Unless noted, calls come from the whole dose curve; as a rule, active = well fitted curve in the direction sought with a large enough effect; inconclusive = small, poorly fitted or top-dose-only effect, or another doubt; inactive = no such curve, though single readings can be large; an effect the other way counts as inactive or inconclusive.

What do the screens show for `CCN(CC)C(=O)COC(=O)c1ccc(S(C)(=O)=O)c([N+](=O)[O-])c1`?
HepG2 viability: inconclusive

What do the screens show for `CC(=O)Nc1cccc(C(=O)OCC(=O)NC(=O)C2CCCCC2)c1`?
TrxR1 inh: -1%; TrxR1 substrate: -2%; Giardia kill: 8; Pin1 inhibitor: -2%; TRb SRC2 Alpha: inactive; HepG2 viability: inactive; TRb-SRC2 FP Fluo: inactive

How did Cc1nnc(NC(=O)c2nc(SCc3ccccc3F)ncc2Cl)s1 do in these assays?
TrxR1 inh: 10%; TrxR1 substrate: -4%; Pin1 inhibitor: 1%; KAT2A inh: -17%

How did CC1(C)C2CCC1(C)C(NC(=O)COC(=O)c1ccc(S(C)(=O)=O)c([N+](=O)[O-])c1)C2 (stereo not given) do in these assays?
TrxR1 inh: 3.5µM*; TrxR1 substrate: -2%; Giardia kill: -3; Pin1 inhibitor: 4%; TRb SRC2 Alpha: 6.8µM*; HepG2 viability: 23µM*; AR-SRC2 inh: inactive; PPARg DRIP2 FP: inactive; VDR SRC2 FP: 40µM*; TRb-SRC2 FP Fluo: 3.3µM*

Results for COc1ccc(C2=NS(=O)(=O)N(C)C(C(=O)N3CCOCC3)=C2)cc1 ?
TrxR1 inh: 9%[57.1 µM]; TrxR1 substrate: -1%[57.1 µM]; Giardia kill: -20; Pin1 inhibitor: -7%; KAT2A inh: -11%

Results for Cc1sc2ccccc2[n+]1CCCCBr ?
TrxR1 inh: 179%; TrxR1 substrate: 5%

Results for CS(=O)(=O)c1ccc(C(=O)OCC(=O)N2CCOCC2)cc1[N+](=O)[O-] ?
HepG2 viability: inactive

How did CS(=O)(=O)c1ccc(C(=O)NCC(=O)NC2C3CC4CC(C3)CC2C4)cc1[N+](=O)[O-] (stereo not given) do in these assays?
TRb SRC2 Alpha: 3.8µM*; HepG2 viability: 22µM*; AR-SRC2 inh: inactive; PPARg DRIP2 FP: inactive; VDR SRC2 FP: inactive

How did CC(=NNC(=O)C(C)SC(C)C(=O)NN=C(C)c1cccnc1)c1cccnc1 (stereo not given) do in these assays?
TrxR1 inh: 9%[57.1 µM]; TrxR1 substrate: 7%[57.1 µM]; Giardia kill: 8; Pin1 inhibitor: -18%

Results for COc1ccc(CN(Cc2ccccc2)C(=O)c2ccccc2N)cc1COc1ccc(NC(C)=O)cc1 ?
Pin1 inhibitor: -2%

How did OC[C@H]1O[C@@H](O[C@@H]2OC=C[C@H]3[C@H](O)[C@@H]4O[C@]4(CO)[C@@H]23)[C@H](O)[C@@H](O)[C@@H]1O do in these assays?
KAT2A inh: 47%

What do the screens show for `O=C(COC(=O)c1ccc2ncsc2c1)NC(=O)C1CCCCC1`?
TrxR1 inh: 7%; TrxR1 substrate: -1%; Giardia kill: -5; Pin1 inhibitor: 0%; TRb SRC2 Alpha: inactive; HepG2 viability: 20µM*; TRb-SRC2 FP Fluo: inactive

Results for CS(=O)(=O)c1ccc(C(=O)OCC(=O)N2CC(=O)Nc3ccccc32)cc1[N+](=O)[O-] ?
TrxR1 inh: 2.8µM*; TrxR1 substrate: 0%; Giardia kill: 16; Pin1 inhibitor: inconclusive; TRb SRC2 Alpha: 10µM*; HepG2 viability: 16µM*; AR-SRC2 inh: inactive; PPARg DRIP2 FP: 15µM*; VDR SRC2 FP: 64µM*; TRb-SRC2 FP Fluo: 2.8µM*

What do the screens show for `Cc1cc2c(s1)c1cnn(Cc3ccc(C(F)(F)F)cc3F)c(=O)c1n2C`?
Pin1 inhibitor: 0%

What do the screens show for `CC1CCCCN1C(=O)COC(=O)c1ccc(S(C)(=O)=O)c([N+](=O)[O-])c1` (stereo not given)?
TrxR1 inh: 10µM*; TrxR1 substrate: -1%; Giardia kill: -12; Pin1 inhibitor: 2%; TRb SRC2 Alpha: 19µM*; HepG2 viability: 22µM*; AR-SRC2 inh: inactive; PPARg DRIP2 FP: inactive; VDR SRC2 FP: inactive; TRb-SRC2 FP Fluo: 9.1µM*

How did Cc1ccc(N2CCN(Cc3nnc(-c4ccccc4F)o3)CC2)c(C)c1 do in these assays?
TrxR1 inh: 2%; TrxR1 substrate: -5%; Pin1 inhibitor: inconclusive; KAT2A inh: 3%

How did CS(=O)(=O)c1ccc(C(=O)OCC(=O)NC(=O)C2CCCCC2)cc1[N+](=O)[O-] do in these assays?
TrxR1 inh: 3.2µM*; TrxR1 substrate: 22%; Giardia kill: 6; GALK inh: -1%; Pin1 inhibitor: -4%; KAT2A inh: -1%; TRb SRC2 Alpha: 0.6µM*; HepG2 viability: 23µM*; AR-SRC2 inh: inactive; PPARg DRIP2 FP: 22µM*; VDR SRC2 FP: inactive; TRb-SRC2 FP Fluo: 11µM*

What do the screens show for `CS(=O)(=O)c1ccc(C(=O)OC(C(=O)NC2C3CC4CC(C3)CC2C4)c2ccccc2)cc1[N+](=O)[O-]` (stereo not given)?
HepG2 viability: 10µM*

What do the screens show for `O=C(CCNc1ccc(Cl)cc1)c1cccs1`?
TrxR1 inh: inconclusive; TrxR1 substrate: -5%; Giardia kill: -7; GALK inh: -2%; Pin1 inhibitor: 0%; KAT2A inh: 6%

How did CCCC1CCN(C(=O)COC(=O)c2ccc(S(C)(=O)=O)c([N+](=O)[O-])c2)CC1 do in these assays?
HepG2 viability: 6.6µM*
